High-throughput results from PubChem BioAssay.
Rows were chosen to be rich in hits. Some 3.2% of all compounds tested hit in one or more screens of this group.
Tau fibril FP = tau fibrillization inhibition (FP); Potency, µM (titrated, usually from 57.7 µM), usual class: inhibitors; P10636; 0.39% of 280,000 active; K18 P301L tau heparin fibrillization, Alexa594 FP, 6 h; further: nearly all actives have a fitted effect of over 55% in size
Target sequence (P10636 561-689 P618L limits assumed): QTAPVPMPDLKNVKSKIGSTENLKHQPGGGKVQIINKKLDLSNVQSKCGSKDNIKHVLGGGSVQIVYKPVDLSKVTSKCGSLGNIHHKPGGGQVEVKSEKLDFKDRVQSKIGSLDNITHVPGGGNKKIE
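Human tau K18 […] P301L fragment, 15 uM unlabeled plus 0.24 uM Alexa 594-labeled tau (final), with compound and 20 uM heparin in 100 mM sodium acetate pH 7; 6 hr at 37 C, then Alexa 594 FP read.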
Tau fluor cs = counter-screen for tau fibril formation inhibitors; tau K18 P301L Alexa594 fluorescence, heparin fibrillization; Potency, µM (highest dose often 57.7 µM); 0.93% of 280,000 active; further: nearly all actives have a fitted effect of over 55% in size
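Human tau K18 P301L (15 uM unlabeled, 0.24 uM Alexa 594-labeled) in 100 mM sodium acetate pH 7 with 20 uM heparin, 6 hr at 37 C. ThT 30 uM added, 1 hr ambient; Alexa 594 FP and total fluorescence read at 555/632 nm.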
TRb SRC2 PPI = TRbeta-SRC2 interaction inhibition | P10828 | TRbeta-SRC2 peptide binding, fluorescence polarization; receptor liganded with 1 µM T3 | Potency, µM (top dose mostly 106 µM), hits mostly inhibitors | 0.065% of 280,000 active; further: nearly all actives have a fitted effect of over 50% in size
Target sequence (P10828 whole entry, looked up): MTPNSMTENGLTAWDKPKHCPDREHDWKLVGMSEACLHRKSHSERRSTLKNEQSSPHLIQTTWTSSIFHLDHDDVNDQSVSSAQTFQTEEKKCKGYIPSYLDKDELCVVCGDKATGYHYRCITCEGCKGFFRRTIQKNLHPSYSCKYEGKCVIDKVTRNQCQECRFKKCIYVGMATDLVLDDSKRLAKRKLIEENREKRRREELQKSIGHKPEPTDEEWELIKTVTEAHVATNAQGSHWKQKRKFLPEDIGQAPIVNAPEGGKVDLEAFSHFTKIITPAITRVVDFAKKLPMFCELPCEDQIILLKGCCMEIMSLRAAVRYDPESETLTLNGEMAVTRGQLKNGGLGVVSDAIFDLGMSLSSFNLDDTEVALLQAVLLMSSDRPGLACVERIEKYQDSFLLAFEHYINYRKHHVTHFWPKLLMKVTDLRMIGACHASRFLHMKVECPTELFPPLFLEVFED
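Polarization signal, normalized between peptide-alone and full complex controls, measured compound effects on T3-liganded human TRb LBD (0.6 uM) binding 20 nM Texas Red SRC2 peptide after 5 hr.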
TR SRC2 fluor cs = Texas Red fluorescence interference in TRb-SRC2 counter-screen. Potency, µM (series often up to 106 µM). TRb/SRC2 Texas Red total fluorescence interference. 0.29% of 280,000 active. AID 1479; active means well fitted curve in either direction with a large enough effect; inconclusive means small, poorly fitted or top-dose-only effect
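Human TRb ligand-binding domain at 0.6 uM with 20 nM Texas Red SRC2 peptide in Tris buffer containing 1 uM T3 and 5% DMSO, incubated with compound 5 h at ambient temperature. Total fluorescence (555/632 nm) calculated as parallel + 2 × perpendicular.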
GoLoco inh red = RGS12 GoLoco-Gai1 interaction inhibition. Potency, µM (highest dose often 61.6 µM), hits mostly inhibitors. Gai1:RGS12 GoLoco peptide FP, rhodamine, 10 min. 0.44% of 230,000 active. P63096. AID 880; active means well fitted inhibition curve with a large enough effect, not every such curve was filed as active; inactive means no such curve, though single readings can be large or run the other way; further: nearly all actives have a fitted effect of over 30% in size
Tau ThT inhib = blocks human tau fibril formation measured by thioflavin T; recombinant tau K18 P301L, heparin-induced fibrillization, ThT fluorescence; AID 1460; Potency, µM (doses to about 57.4 µM), actives largely listed as inhibitors; 2.1% of 270,000 active; further: nearly all actives have a fitted effect of over 55% in size
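Using a mix of unlabeled (15 uM) and Alexa 594-labeled (0.24 uM) tau K18 P301L, heparin-triggered fibrillization over 6 hr at 37 C was scored by ThT fluorescence.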
Numbers stand for hits; [ ] = remark or other dose. Unless noted, the call rests on the fitted dose curve; in most records, active means well fitted curve in the direction sought with a large enough effect; inconclusive means small, poorly fitted or top-dose-only effect, or another doubt; inactive means no such curve, though single readings can be large; an effect the other way counts as inactive or inconclusive.

O=C1C(NS(=O)(=O)c2cccs2)=C(N2CCN(c3cccc(C(F)(F)F)c3)CC2)C(=O)c2ccccc21 was read as Tau fibril FP inactive, Tau fluor cs 7.1µM[quencher], TRb SRC2 PPI inactive, TR SRC2 fluor cs inactive, GoLoco inh red inactive and Tau ThT inhib 4.5µM.
`O=C(NCc1cccs1)c1ccc([N+](=O)[O-])cc1` gave Tau fibril FP inactive, Tau fluor cs inactive, TRb SRC2 PPI inconclusive, TR SRC2 fluor cs 0.1µM[quencher], GoLoco inh red inactive and Tau ThT inhib inactive.
`CCC(C)(C)n1nnnc1CN(Cc1cc2cc(OC)ccc2[nH]c1=O)C1CCCC1` gave Tau fibril FP inactive, Tau fluor cs inactive, TRb SRC2 PPI inactive, TR SRC2 fluor cs inactive, GoLoco inh red inactive and Tau ThT inhib inconclusive.
CCOC(=O)c1cnc(N2CCN(c3cccc(C)c3C)CC2)c2ccccc12 was read as Tau fibril FP inactive, Tau fluor cs inactive, TRb SRC2 PPI inactive, TR SRC2 fluor cs inactive and Tau ThT inhib inactive.
For CS(=O)(=O)CCC(C(=O)Nc1cccc(C(F)(F)F)c1)N1Cc2ccccc2C1=O (stereo unspecified) the results were Tau fibril FP inactive, Tau fluor cs inactive, TRb SRC2 PPI inactive, TR SRC2 fluor cs 25µM[quencher] and Tau ThT inhib inactive.
COc1ccc(CNc2oc(COc3ccc(Cl)cc3)nc2C#N)cc1 was read as Tau fibril FP inactive, Tau fluor cs inconclusive, TRb SRC2 PPI inactive, TR SRC2 fluor cs inactive, GoLoco inh red inactive and Tau ThT inhib inactive.
O=C(/C=C/c1ccc(-c2ccccc2[N+](=O)[O-])o1)c1ccccc1 was read as Tau fibril FP inactive, Tau fluor cs inconclusive, TRb SRC2 PPI inactive, TR SRC2 fluor cs inactive, GoLoco inh red inactive and Tau ThT inhib 18µM.
`O=C(O)COc1ccc(/C=C/c2nc3ccc([N+](=O)[O-])cc3s2)cc1` gave Tau fibril FP inactive, Tau fluor cs inactive, TRb SRC2 PPI inactive, TR SRC2 fluor cs inactive, GoLoco inh red inactive and Tau ThT inhib 2µM.
Screening COc1ccccc1CNC(=O)c1cccc(-c2ccccc2OC)n1 returned Tau fibril FP inactive, Tau fluor cs inactive, TRb SRC2 PPI inactive, TR SRC2 fluor cs inactive, GoLoco inh red inactive and Tau ThT inhib inactive.
NC(=O)C(=CNc1nc(-c2ccc(Cl)c(Cl)c2)cs1)C(N)=O was read as Tau fibril FP inactive, Tau fluor cs 16µM[quencher], TRb SRC2 PPI inactive, TR SRC2 fluor cs inactive, GoLoco inh red inactive and Tau ThT inhib 16µM.
Screening CCOc1ccccc1NC(=O)c1nn(C)c2c1CSc1ccccc1-2 returned Tau fibril FP inactive, Tau fluor cs 11µM[quencher], TRb SRC2 PPI inactive, TR SRC2 fluor cs inactive and Tau ThT inhib inconclusive.
CCn1c(/C=C/Nc2ccccc2)[n+](CC)c2ccc(Cl)cc21 was read as Tau fibril FP inactive, Tau fluor cs inactive, TRb SRC2 PPI inactive, TR SRC2 fluor cs inactive, GoLoco inh red inactive and Tau ThT inhib inactive.
O=C(O)c1cc(N=Cc2ccccc2O)cc(C(=O)O)c1 was read as GoLoco inh red inactive[14.2 µM].
For N#Cc1c(N)oc(-c2ccc3c(c2)OCO3)c1-c1ccc2c(c1)OCO2 the results were Tau fibril FP inactive, Tau fluor cs 28µM[quencher], TRb SRC2 PPI inactive, TR SRC2 fluor cs inactive, GoLoco inh red inactive and Tau ThT inhib inconclusive.
For Br/C(=N\Nc1nn[nH]n1)c1ccncc1 the results were GoLoco inh red inactive[14.2 µM].
`Nc1nnc(-c2ccco2)s1` gave Tau fibril FP inactive, Tau fluor cs inactive, TRb SRC2 PPI inactive, TR SRC2 fluor cs inactive, GoLoco inh red inactive and Tau ThT inhib inactive.
Screening Nc1ccn([C@H]2O[C@@H](COP(=O)(O)O)[C@@H](O)[C@H]2O)c(=O)n1 returned GoLoco inh red inactive[14.2 µM].
`NC(N)=NCCC[C@H](NC(=O)[C@H](Cc1ccccc1)NC(=O)[C@@H]1CCCN1C(=O)[C@H](CO)NC(=O)[C@H](Cc1ccccc1)NC(=O)CNC(=O)[C@@H]1CCCN1C(=O)[C@@H]1CCCN1C(=O)[C@@H](N)CCCN=C(N)N)C(=O)O` gave TRb SRC2 PPI inactive and TR SRC2 fluor cs inactive.
`O=C(CCNc1ccccc1)c1cccc([N+](=O)[O-])c1` gave Tau fibril FP inactive, Tau fluor cs inactive, TRb SRC2 PPI inactive, TR SRC2 fluor cs inactive and Tau ThT inhib inactive.
Screening COC(=O)CC1c2ccccc2C=C(/C=C/c2ccc3c(c2)OCO3)N1C(=O)OC (stereo unspecified) returned Tau fibril FP inactive[11.6 µM], Tau fluor cs inactive[11.6 µM], TRb SRC2 PPI inactive[11.2 µM], TR SRC2 fluor cs inactive[11.2 µM], GoLoco inh red inactive[14.2 µM] and Tau ThT inhib inactive[11.5 µM].
`O=c1c(-c2cc(F)cc(F)c2)nc2cncnc2n1Cc1ccccc1` gave GoLoco inh red inactive.
Screening CCOc1cccc(CNc2ccc(O)cc2)c1OCc1ccccc1Cl returned Tau fibril FP 11µM, Tau fluor cs 10µM[quencher], TRb SRC2 PPI inactive[11.2 µM], TR SRC2 fluor cs inactive[11.2 µM], GoLoco inh red inactive and Tau ThT inhib 28µM.
Screening Cc1cc(C)cc(Nc2cc(C(=O)NCc3ccccc3)c3ccccc3n2)c1 returned Tau fibril FP inconclusive, Tau fluor cs 3.5µM[quencher], TRb SRC2 PPI inactive, TR SRC2 fluor cs inactive and Tau ThT inhib inactive.
For CNC(=S)N/N=C/c1ccc(-c2ccc(C(=O)O)cc2)o1 the results were Tau fibril FP inactive, Tau fluor cs inactive, TRb SRC2 PPI inactive, TR SRC2 fluor cs inactive, GoLoco inh red inactive and Tau ThT inhib inconclusive.
Cc1cc(OCc2nc3ccccc3s2)ccc1N was read as Tau fibril FP inactive, Tau fluor cs inconclusive, TRb SRC2 PPI inactive, TR SRC2 fluor cs inactive, GoLoco inh red inactive and Tau ThT inhib 14µM.
Screening S=c1[nH]c(-c2ccccc2)cn1/N=C/c1ccccc1Br returned Tau fibril FP inactive, Tau fluor cs inactive, TRb SRC2 PPI inactive, TR SRC2 fluor cs inactive, GoLoco inh red inactive and Tau ThT inhib inconclusive.
`Cc1cccc(OCCNc2cc(N3CCOCC3)ccc2[N+](=O)[O-])c1` gave Tau fibril FP inactive, Tau fluor cs inconclusive, TRb SRC2 PPI inactive, TR SRC2 fluor cs inactive, GoLoco inh red inactive and Tau ThT inhib 7.9µM.
